Where “and” joins values, the source holds several entries; their conditions need not be identical. Equal entries are not always repeated. About 610 (9.5%) of roughly 6,400 compounds were called active. No stated cut-off is given here; in the data, active means activity change below about -70%; inconclusive means no clear call, values can overlap the other calls; inactive means above that. Many of the other results were omitted from the sample, so actives are more common in it than they were. A structure can be active in one record and inactive in another. *1 amine or outer side, *2 acyl side, *3 side chain or, on linkers, in order; H or OH if unused. Where a SMILES comes first, the peptide text is derived from it. Bridges are numbered along the chain shown (N, C = ends). [ ]: non-standard residue; d: D form. The star is where a group is joined. ξ: configuration not given here. pTerphenylCO(4''-OnC5H11) = CCCCCOc1ccc(-c2ccc(-c3ccc(C(=O)*)cc3)cc2)cc1; ξOrn(4,5-diOH) = O=C(C(CC(O)C(O)N[*:3])N[*:1])[*:2]; ξhTyr(βξ-OH,γξ-OH) = NC(C(=O)O)C(O)C(O)c1ccc(O)cc1; ξPro(3ξ-OH,4ξ-Me) = CC1CNC(C(=O)O)C1O; Hyp = O=C(O)[CH]1C[CH](O)CN1

A short description of the test: T. gondii ME49Luc in HeLa cells, luciferase assay, 72 h, no IFN-y (AID 1259421). The settings on record: stronger effect = lower value, concentration not given here.
As for `CC(=O)O[C@H]1C[C@@H](OC(C)=O)C(C)(C)C2C[C@@H](OC(C)=O)[C@]3(C)C(CC[C@@]4(C)[C@H](c5ccoc5)OC(=O)[C@H]5O[C@]543)[C@]21C` (stereo partly drawn), the activity change, negative = inhibition was 0.452% (inactive).
The result for `NCCCCN=C(N)N` reads 12.5% (inactive).
`Cc1nn(-c2ccccc2)c(C)c1/C=N/N1CCN(Cc2ccccc2)CC1`: the activity change, negative = inhibition was 7.74% (inactive) and 0.523% (inactive).
With `CC(=O)Oc1ccc2c(c1C(C)C)CCC1C(C)(C)CCC[C@]21C` (stereo partly drawn) the figure was -4.41% (inactive); with `C[C@@H]1CC2C3CCC4=CC(=O)C=C[C@]4(C)[C@@]3(F)[C@@H](O)C[C@]2(C)[C@H]1C(=O)CO` (stereo partly drawn), -13.5% (inactive) and -8.09% (inactive); with `CCC[C@@H]1C[C@@H](C(=O)N[C@@H]([C@H]2O[C@H](SC)[C@H](O)[C@@H](O)[C@@H]2O)[C@@H](C)O)N(C)C1`, 0.0317% (inactive).
As to `CCO[C@H]1OC(=O)C[C@@H]1NC(=O)[C@@H]1CCCN1C(=O)[C@@H](NC(=O)c1ccc(N)c(Cl)c1)C(C)(C)C`, the activity change, negative = inhibition is 3.07% (inactive).
For `O=C(NCCc1ccc(O)c(O)c1)C12CC3CC(CC(C3)C1)C2`, the activity change, negative = inhibition was 1.2% (inactive).
Turning to `O=C1c2ccccc2C(Cc2ccnc(F)c2)(Cc2ccnc(F)c2)c2ccccc21`, the activity change, negative = inhibition is 21.9% (inactive) and 12.1% (inactive).
Take `CN(C)C(=S)SC(=S)N(C)C`: the activity change, negative = inhibition was 39.1% (inactive).
The result for `OCC1OC(n2cnc3c(NC4CCCC4)ncnc32)C(O)C1O` (stereo not drawn) reads 1.64% (inactive).
The result for `NC1[C@H]2CN(c3nc4c(cc3F)c(=O)c(C(=O)O)cn4-c3ccc(F)cc3F)C[C@@H]12` (stereo partly drawn) reads -37.5% (inactive); that for `COc1ccc2c(c1)OCC(Cc1ccc(OC)c(OC)c1)C2=O` (stereo not drawn), -1.15% (inactive); that for `CCCCCOc1ccc(-c2ccc(-c3ccc(C(=O)NC4CC(O)C(O)NC(=O)C5C(O)C(C)CN5C(=O)C(C(C)O)NC(=O)C(C(O)C(O)c5ccc(O)cc5)NC(=O)C5CC(O)CN5C(=O)C(C(C)O)NC4=O)cc3)cc2)cc1` (stereo not drawn) ({pTerphenylCO(4''-OnC5H11)}-[ξOrn(4,5-diOH)]T[Hyp][ξhTyr(βξ-OH,γξ-OH)]T[ξPro(3ξ-OH,4ξ-Me)]; lactam 1-C; configuration not given here), -6.09% (inactive).
In the case of `CC1O[C@@H](Oc2c(-c3ccc(O)c(O)c3)oc3cc(O)cc(O)c3c2=O)[C@H](O)[C@H](O)[C@H]1O` (stereo partly drawn), the activity change, negative = inhibition was 5.62% (inactive).
As to `NCCCCCC(O)(P(=O)(O)O)P(=O)(O)O`, the activity change, negative = inhibition is 13% (inactive).
`COc1cc2c(cc1OC)Cc1cc(OC)c(OC)cc1Cc1cc(OC)c(OC)cc1C2`: the activity change, negative = inhibition is 6.34% (inactive).
With `CC(=O)O[C@@H]1CC[C@@]2(C)C(CC[C@]3(C)C2C(=O)C=C2[C@@H]4[C@@H](C)[C@H](C)CC[C@]4(C)CC[C@]23C)[C@@]1(C)C(=O)O` (stereo partly drawn), the activity change, negative = inhibition was -14.9% (inactive).
With `COc1c(C)c2c(c(O)c1C/C=C(\C)CCC(=O)O)C(=O)OC2`, the activity change, negative = inhibition is -74.4% (active) and -89.1% (active).
Take `COc1cc2ncc(-c3ccccc3)nc2cc1OC`: the activity change, negative = inhibition is -82.6% (active).
Consider `O=C(O)c1cc(O)c2c(c1)C(=O)c1cccc(O)c1C2=O`, for which the activity change, negative = inhibition is 18.1% (inactive).
Regarding `C=C1c2cccc(O)c2C(=O)C2C(=O)[C@]3(O)C(=O)C(C(N)=O)C(=O)[C@@H](N(C)C)[C@@H]3[C@@H](O)[C@H]12` (stereo partly drawn), the activity change, negative = inhibition is -67.5% (inactive) and 19% (inactive).
Regarding `CCCNC(C)C(=O)Nc1c(C)csc1C(=O)OC` (stereo not drawn), the activity change, negative = inhibition is 20% (inactive).
As for `COc1ccc(NS(=O)(=O)c2ccc(N=Nc3ccc(O)c(C(=O)O)c3)cc2)nn1`, the activity change, negative = inhibition is 5.08% (inactive).
`[Cl][Ru]([Cl])([Cl])[Cl].c1ccc2[nH]ncc2c1.c1ccc2[nH]ncc2c1`: the activity change, negative = inhibition was 8% (inactive).
With `Cc1[nH]nc2ccc(-c3cncc(OC[C@@H](N)Cc4ccccc4)c3)cc12` the figure was -82.2% (active).
Take `O=P(O)(O)OC(CO)CO`: the activity change, negative = inhibition was 38% (inactive).
As to `O=C1c2c(O)ccc(O)c2C(=O)c2c(NCCNCCO)ccc(NCCNCCO)c21`, the activity change, negative = inhibition is -73.8% (active) and -3.38% (inactive).
With `O=c1oc2cc(O)ccc2c2oc3cc(O)ccc3c12` the figure was 13.4% (inactive); with `C=CCn1c(=O)n([C@@H]2O[C@H](CO)[C@@H](O)[C@H]2O)c2nc(N)[nH]c(=O)c21`, -1.47% (inactive).
With `O=C(Nc1cccc2c(=O)cc(-c3nn[nH]n3)oc12)c1ccc(OCCCCc2ccccc2)cc1` the figure was 3.35% (inactive) and 13.6% (inactive); with `CNC(=O)CN(CCN(CCN(CC(=O)O)CC(=O)NC)CC(=O)O)CC(=O)O.[Gd]`, 9.1% (inactive).
With `C=C1c2c(Cl)ccc(O)c2C(=O)C2C(=O)[C@]3(O)C(=O)C(C(N)=O)C(=O)[C@@H](N(C)C)[C@@H]3[C@@H](O)[C@H]12` (stereo partly drawn), the activity change, negative = inhibition is -9.94% (inactive) and 7.28% (inactive).
As for `N[C@H](Cc1cnc[nH]1)C(=O)O`, the activity change, negative = inhibition is 2.37% (inactive).
Consider `CC(C)C(=O)OC[C@H]1O[C@@H](n2ccc(N)nc2=O)[C@](C)(F)[C@@H]1OC(=O)C(C)C`, for which the activity change, negative = inhibition is 23.1% (inactive).
For the molecule `COc1ccccc1OC(=O)CNC(=O)Cc1ccc(C(=O)c2ccc(C)cc2)n1C`, the activity change, negative = inhibition was 15.7% (inactive).
On to `COc1c2ccoc2cc2oc(C)cc(=O)c12`, for which the activity change, negative = inhibition was 0.747% (inactive).
As for `CCCN(CCC)C(=O)C(CCC(=O)O)NC(=O)c1ccccc1` (stereo not drawn), the activity change, negative = inhibition is -0.127% (inactive) and 11.8% (inactive).
Consider `Clc1ccc(CCC(Cn2ccnc2)Sc2c(Cl)cccc2Cl)cc1` (stereo not drawn), for which the activity change, negative = inhibition was -83.9% (active) and -87.7% (active).
For `O=C(NN1C(=O)[C@@H]2[C@@H]3C=C[C@@H]([C@H]4C[C@@H]34)[C@@H]2C1=O)c1ccc(C(F)(F)F)cc1`, the activity change, negative = inhibition is 3.93% (inactive).
In the case of `O=C(/C=C/c1ccc(O)c(O)c1)O[C@@H]1C[C@](OC(=O)/C=C/c2ccc(O)c(O)c2)(C(=O)O)C[C@@H](O)[C@H]1O`, the activity change, negative = inhibition is 2.12% (inactive).
Turning to `CC[C@H](CC#N)OC(=O)N[C@@H](C)c1cccc(NC(=O)Nc2ccc(-c3cnco3)c(OC)c2)c1`, the activity change, negative = inhibition was -82% (active).
As for `CC(C)[C@H](CO)Nc1nc(Nc2cccc(Cl)c2)c2ncn(C(C)C)c2n1`, the activity change, negative = inhibition is -86% (active) and -72.5% (active).
With `CCc1c2c(nc3ccc(OC(=O)N4CCC(N5CCCCC5)CC4)cc13)-c1cc3c(c(=O)n1C2)COC(=O)[C@]3(O)CC` the figure was 8.52% (inactive).
Consider `Fc1ccc2c(CCNCc3cccc(OCC(F)(F)C(F)F)c3)c[nH]c2c1`, for which the activity change, negative = inhibition is 38.3% (inactive).
The result for `NC1CCN(c2c(F)cc3c(=O)c(C(=O)O)cn(C4CC4)c3c2Cl)C1` (stereo not drawn) reads -79.3% (active); that for `C=CC(=O)NCc1ccccc1`, 10.8% (inactive); that for `c1ccc(CN2CCC3(CCc4ccccc43)CC2)cc1`, 16.7% (inactive) and 4.6% (inactive).
For the molecule `C/C(=N\NC(=S)N1CCC1)c1ccccn1`, the activity change, negative = inhibition is -84.6% (active).
`OCc1ccc(O[C@@H]2O[C@@H](CO)[C@@H](O)[C@H](O)[C@H]2O)cc1`: the activity change, negative = inhibition is -0.0846% (inactive).
On to `CCNC(=O)CCC/C=C/C[C@@H]1[C@H](C=C[C@H](O)CCc2ccccc2)[C@@H](O)C[C@@H]1O`, for which the activity change, negative = inhibition is -1.53% (inactive).
As for `CO/N=C(/C(=O)NC1C(=O)N2C(C(=O)O)=C(CSc3nnnn3C)CSC12)c1csc(N)n1` (stereo not drawn), the activity change, negative = inhibition is 8.82% (inactive).
With `CCC(=O)OCC(=O)[C@@]1(OC(=O)CC)[C@H](C)CC2C3C([C@@H](O)C[C@@]21C)[C@@]1(C)C=CC(=O)C=C1C[C@H]3Cl` (stereo partly drawn), the activity change, negative = inhibition was 2.29% (inactive).
The result for `CC(=O)c1ccc(N2CCOCC2)cc1O` reads 0.777% (inactive); that for `CC(C)=CCCC(C)(OC1OC(COC2OC(CO)C(O)C2O)C(O)C(O)C1O)C1CCC2(C)C1C(O)CC1C3(C)CCC(OC4OC(CO)C(O)C(O)C4OC4OC(CO)C(O)C(O)C4O)C(C)(C)C3CCC12C` (stereo not drawn), 4.49% (inactive).
The result for `CNC(=O)c1ccc2cc([C@]3(O)CCn4cncc43)ccc2c1` reads 9.56% (inactive); that for `COc1cc2ncnc(Nc3cccc(Cl)c3)c2cc1OC`, -46.3% (inactive).
Turning to `Nc1nc(=O)n([C@H]2C[C@H](O)[C@@H](CO)O2)cc1F`, the activity change, negative = inhibition was -94.3% (active).
With `C[C@@H]1CC2C3CCC4=CC(=O)C=C[C@]4(C)[C@@]3(F)[C@@H](O)C[C@]2(C)[C@@]1(O)C(=O)COP(=O)(O)O` (stereo partly drawn) the figure was 0.571% (inactive) and -5.12% (inactive); with `Clc1ccc(CSC(Cn2ccnc2)c2ccc(Cl)cc2Cl)cc1` (stereo not drawn), -80.3% (active) and -86.4% (active).
`Cc1[nH]c(=O)c(C#N)cc1-c1ccc2nccn2c1`: the activity change, negative = inhibition is 24.3% (inactive) and 0.856% (inactive).
In the case of `CC(N)(C(=O)O)c1ccc(-c2nn[nH]n2)cc1` (stereo not drawn), the activity change, negative = inhibition was 3.49% (inactive).
With `CC(=O)NC1=NN(C(C)=O)C(C)(c2ccccc2)S1` (stereo not drawn), the activity change, negative = inhibition was -32.2% (inactive).
As to `C/C(=C(/CCO)SSCC1CCCO1)N(C=O)Cc1cnc(C)nc1N` (stereo not drawn), the activity change, negative = inhibition is 15% (inactive).
Regarding `CC1CC2C3CCC4=CC(=O)C=CC4(C)C3(F)C(O)CC2(C)C1(O)C(=O)CO` (stereo not drawn), the activity change, negative = inhibition was -10.3% (inactive).
The result for `O=C(O)c1cc(=O)c2ccccc2o1` reads 5.57% (inactive) and 14.8% (inactive); that for `Cc1ccccc1C(=O)Nc1ccc(C(=O)N2CCCC(O)c3cc(Cl)ccc32)c(C)c1` (stereo not drawn), 7.82% (inactive).
With `C=C1C[C@]23C[C@@]1(O)CC[C@H]2[C@@]12C=C[C@H](O)[C@@](C)(C(=O)O1)[C@H]2[C@@H]3C(=O)O`, the activity change, negative = inhibition was 13.1% (inactive).

The values above are taken from PubChem BioAssay AID1259421 (Broad Institute, 2018).
